From PubChem BioAssay AID624330 (Southern Research Specialized Biocontainment Screening …, 2012) come the findings set out here.

The campaign covered roughly 340,000 compounds. About 2,100 (0.62%) were called active.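 How the source made its calls: active means first-screen hits whose inhibition reached a set limit at any dose in the follow-up dose series; inconclusive means inhibition above the set first-screen limit but never retested; inactive means the rest.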 A selection follows. Potency and affinity values are given separately.

For this assay, the target named is Rac GTPase-activating protein 1 (Homo sapiens) (UniProt Q9H0H5). Kind of assay: MgcRacGAP GTPase-activating activity inhibitors, confirmation, biochemical, ADP Hunter fluorescence, primary and confirmatory (AID 624330).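 Further: fluorescence reports GDP produced by GAP-driven GTP hydrolysis.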 To be noted: MgcRacGAP-stimulated Rac1 GTP hydrolysis, at 30 µM, active compounds read high, GST-tagged Rac1 F28L mutant substrate.
Sequence of Rac GTPase-activating protein 1 (Homo sapiens) (Q9H0H5 whole entry, looked up): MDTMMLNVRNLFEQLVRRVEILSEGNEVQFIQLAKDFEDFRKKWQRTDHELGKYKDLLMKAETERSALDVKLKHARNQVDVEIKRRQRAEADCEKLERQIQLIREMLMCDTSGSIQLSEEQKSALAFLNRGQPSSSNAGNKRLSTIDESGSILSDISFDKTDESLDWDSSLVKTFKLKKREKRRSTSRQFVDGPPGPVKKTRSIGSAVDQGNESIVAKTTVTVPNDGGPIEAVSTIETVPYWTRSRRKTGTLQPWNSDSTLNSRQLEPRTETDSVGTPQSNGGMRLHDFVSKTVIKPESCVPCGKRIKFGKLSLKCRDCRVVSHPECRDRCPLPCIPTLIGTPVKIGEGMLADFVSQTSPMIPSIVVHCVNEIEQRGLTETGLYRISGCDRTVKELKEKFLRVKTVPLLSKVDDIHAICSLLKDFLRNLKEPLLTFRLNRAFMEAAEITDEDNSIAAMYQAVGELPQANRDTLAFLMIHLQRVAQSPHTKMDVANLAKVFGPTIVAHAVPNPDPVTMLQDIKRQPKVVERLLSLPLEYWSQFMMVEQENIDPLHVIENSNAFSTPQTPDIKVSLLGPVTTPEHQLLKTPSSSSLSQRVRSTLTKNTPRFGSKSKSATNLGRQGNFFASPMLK
In the case of `Cc1nn(Cc2ccccc2)c(C)c1NC(=O)CSc1nnc(-c2cc(Cl)ccc2O)n1C`, the inhibition was 3.78% (inactive).

Regarding `COc1ccccc1-c1nnc(SCC(=O)c2c(N)n(C3CC3)c(=O)[nH]c2=O)o1`, the inhibition was 4.98% (inactive).

Consider `O=C(CCC1CCCN(C(=O)c2ccc3c(c2)OCO3)C1)NCc1ccc(F)c(F)c1` (stereo unspecified), for which the inhibition is 6.44% (inactive).

As for `CCCC(=O)Nc1c(-c2ccccc2)c(=O)c(C)nn1-c1ccccc1`, the inhibition is -2.47% (inactive).

`Cc1cccc(NC(=O)CSCc2cc(=O)n3c(C)csc3n2)c1C`: the inhibition was -9.75% (inactive).

As for `CCOCCCNCC(=O)NC1(C)C2CCC(C2)C1(C)C` (stereo unspecified), the inhibition is 14.5% (inactive).

As to `CCOCCCNC(=O)C(=O)NCCCOCC`, the inhibition is 6.87% (inactive).

With `CC(NC(=O)CNC(=O)c1cccc(Cl)c1)c1ccccc1` (stereo unspecified), the inhibition was 0.16% (inactive).

On to `CCCCNc1c(-c2ccc(-c3ccc(C(C)=O)cc3)c(OC)c2)nc2cc(C)ccn12`, for which the inhibition is 4.91% (inactive).

In the case of `Cc1c(Cc2ccccc2)c(=O)oc2c(C)c(OCC(=O)N[C@@H](Cc3ccccc3)C(=O)O)ccc12`, the inhibition is 1.68% (inactive).

Consider `C[C@@H]1CN([C@@H](C)CO)C(=O)c2cc(NC(=O)Nc3ccc4c(c3)OCO4)ccc2O[C@H]1CN(C)S(=O)(=O)c1cn(C)cn1`, for which the inhibition was 11.5% (inactive).

With `COc1ccc2c(c1)CC=C1C2CCC2(C)C(=O)C(=NO)CC12` (stereo unspecified), the inhibition is 5.55% (inactive).

On to `CC12CCC3C(=CCc4cc(O)ccc43)C1CC(=NO)C2O` (stereo unspecified), for which the inhibition was 27.1% (inactive).

Regarding `Oc1c(Br)cc(/C=N/n2c(-c3ccccc3)n[nH]c2=S)cc1Br`, the inhibition was 17.3% (inactive).

Turning to `COc1cc(/C=N/N2C(C)CCCC2C)cc(Br)c1O` (stereo unspecified), the inhibition was 10.5% (inactive).

With `COc1cc(/C=N/N2C(=O)CSC2=S)cc(Br)c1O`, the inhibition was 24.4% (inactive).

Consider `CCc1n[nH]c(=S)n1/N=C/c1cc(Br)c(O)c(OC)c1`, for which the inhibition was 14.8% (inactive).

For the compound `Cc1nnc(C)n1/N=C/c1cc(Br)cc(Br)c1O`, the inhibition is 13.7% (inactive).

Consider `CCN=c1scc(C)n1/N=C/c1ccc(O)c(O)c1O`, for which the inhibition was -35.3% (inactive).

Consider `COc1cc2ncnc(NCc3ccc(F)cc3)c2cc1OC`, for which the inhibition was 5.92% (inactive).

Regarding `COc1ccc(-n2cnnc2SCC(=O)Nc2cc(C)on2)cc1`, the inhibition is 0.92% (inactive).

On to `Cc1nn(-c2nc3ccccc3[nH]2)c(N)c1-c1ccc(Cl)cc1`, for which the inhibition was 14.1% (inactive).

For `COc1ccc(NC(=O)[C@@H]2CCCN2S(=O)(=O)c2cccc3cccnc23)cc1`, the inhibition is 7.98% (inactive).

For the compound `Cc1c(N2C(=O)CSC2c2ccc(F)cc2)c(=O)n(-c2ccccc2)n1C` (stereo unspecified), the inhibition was -1.84% (inactive).

In the case of `Cc1cc(C)n(CC(=O)N2N=C(C(F)F)CC2(O)C(F)F)n1` (stereo unspecified), the inhibition is 5.91% (inactive).

`O=C(CC1C[C@H](C(=O)N2CCCCC2)[C@@]2(CCc3ccccc3)c3[nH]c4ccccc4c3CCN2C1=O)NCCc1ccccn1` (stereo partly specified): the inhibition was 10.2% (inactive).

In the case of `Cc1ccc(-n2c(=S)[nH]c3sc4c(c3c2=O)CCc2ccccc2-4)cc1`, the inhibition was 4.2% (inactive).

Regarding `CCn1c(=S)[nH]c2sc3c(c2c1=O)CCCC3`, the inhibition was 47.9% (inactive).

As to `C=CCn1c(=S)[nH]c2sc3c(c2c1=O)CCC3`, the inhibition is 14.3% (inactive).

Turning to `CCOc1ccc(-n2c(=O)[nH]c3sc4c(c3c2=O)CCCC4)cc1`, the inhibition was 12.1% (inactive).

In the case of `CCCn1c(=S)[nH]c2sc3c(c2c1=O)CCCC3`, the inhibition was 2.13% (inactive).

`C=CCn1c(=S)[nH]c2sc3c(c2c1=O)CCCC3`: the inhibition was 13.8% (inactive).

For the compound `COCCCn1c(=S)[nH]c2sc3c(c2c1=O)CCCS3`, the inhibition was 7.39% (inactive).

For `CN(C)CCCn1c(=S)[nH]c2sc3c(c2c1=O)CCCC3`, the inhibition was 26.2% (inactive).

On to `COc1ccc(/C(C)=N/NC(=S)Nc2cc(C)ccc2C)cc1`, for which the inhibition was -5.64% (inactive).

Take `CCOC(=O)C1C(=O)CC(C)(O)C(C(=O)OCC)C1c1ccc([N+](=O)[O-])cc1` (stereo unspecified): the inhibition was 11.4% (inactive).

Turning to `COc1ccc(N2CCN(c3nc4cc(C)ccc4cc3C=O)CC2)cc1`, the inhibition is 2.5% (inactive).

On to `Cc1ccc(C2=NN(C(=O)CSc3nc4ncc(Cl)cc4[nH]3)C(c3ccco3)C2)cc1` (stereo unspecified), for which the inhibition was 5.98% (inactive).

Turning to `C/C(=N\NC(=O)Cn1cnc2ccccc21)c1cccs1`, the inhibition was 4.15% (inactive).

On to `COc1ccc2c3n(nc2c1)CCN=C3c1ccc(C)cc1`, for which the inhibition was 4.94% (inactive).

Take `COc1cccc(-c2cc(C(=O)NC3CCCCC3)no2)c1`: the inhibition is 6.22% (inactive).

On to `O=C(NCc1ccccc1)C12CC3CC(CC(Br)(C3)C1)C2`, for which the inhibition is 5.84% (inactive).

As for `O=C1CCN(S(=O)(=O)c2ccccc2)N1`, the inhibition was -45.5% (inactive).

With `O=C1CCC(=O)N(c2ccccc2)N1`, the inhibition was 3.91% (inactive).

With `Cc1[nH]c(-c2ccc(F)cc2)cc1C(=O)N1CCN(c2cccc(Cl)c2)CC1`, the inhibition was 21.1% (inactive).

For the compound `COC(=O)Cn1ccc(N(C)C)c(C#N)c1=O`, the inhibition is -1.06% (inactive).

For the compound `CCOC(=O)N1CCN(Cc2nc(-c3ccc(Cl)cc3)no2)CC1`, the inhibition is 0.28% (inactive).

On to `CC(C)Oc1cccc(C(=O)NC(=S)Nc2ccc(Cl)c(C(=O)O)c2)c1`, for which the inhibition is 0.71% (inactive).

Take `O=C(CCNC(=O)C1CCN(S(=O)(=O)c2ccc(F)cc2)CC1)NCCc1ccc(Cl)cc1`: the inhibition is 1.71% (inactive).

As for `CCCN(CC(=O)Nc1ccc(F)c(F)c1F)C(=O)c1ccc2c(=O)n3c(nc2c1)CCC3`, the inhibition is 1.86% (inactive).

For the compound `CC1(Cc2cn(CCC#N)c3ccccc23)OCCO1`, the inhibition was 15.8% (inactive).

As to `N#CCCn1cc(CNC2CCC(O)CC2)c2ccccc21` (stereo unspecified), the inhibition is 3.99% (inactive).

For the compound `CCCCCC(=O)NC(NC(=S)NC1CCS(=O)(=O)C1)C(Cl)(Cl)Cl` (stereo unspecified), the inhibition was 8.9% (inactive).

Consider `Cc1cccc(OCCSc2nc(N)cc(N)n2)c1`, for which the inhibition is 25.9% (inactive).

For the compound `O=C(N/N=C/c1ccc[nH]1)c1ccc([N+](=O)[O-])cc1`, the inhibition is 13.2% (inactive).

Regarding `O=[N+]([O-])c1ccc(C=NNc2ccccc2)cc1`, the inhibition is 0.7% (inactive).

For the compound `Nc1c(N(CCO)C(=O)C2CCCC2)c(=O)[nH]c(=O)n1Cc1ccccc1`, the inhibition is 2.35% (inactive).

Consider `Cc1cc(C)cc(NC(=O)C2(c3ccccc3)CC2(Cl)Cl)c1` (stereo unspecified), for which the inhibition was 8.14% (inactive).

Take `COc1ccc(/C=N/N2CCN(C3c4ccccc4-c4ccccc43)CC2)cc1O`: the inhibition is 11.6% (inactive).

Turning to `CN(C(=O)CSc1nc2[nH]ncc2c(=O)[nH]1)c1ccccc1`, the inhibition was 2.08% (inactive).

For `Oc1c(Br)cc(Br)cc1C=Nc1ccc2[nH]ncc2c1`, the inhibition is 17.9% (inactive).

With `COc1cccc(N=Cc2ccc(O)cc2O)c1`, the inhibition was 8.51% (inactive).

`CC1(C)CC(=O)C(C=Nc2ccc3[nH]ncc3c2)=C(O)C1`: the inhibition was 6.45% (inactive).

`Cc1ccc(O)c(/C=N/NC(=O)c2[nH]ncc2Br)c1`: the inhibition is 0.98% (inactive).

For `C=CCOc1ccc(C=Nc2ccc(OC)cc2)c(O)c1`, the inhibition is 12% (inactive).

In the case of `Brc1ccc2[nH]ncc2c1`, the inhibition was 3.94% (inactive).

Regarding `CCOC(=O)c1nc(NNC(C)=O)sc1C`, the inhibition is 0.96% (inactive).

In the case of `Cc1nc2nc(-c3cccs3)[nH]c2cc1Br`, the inhibition was 10.5% (inactive).

For `Cc1cccc(NC(=O)c2nc(-c3ccccc3)n(-c3ccccc3)n2)c1C`, the inhibition is 10.4% (inactive).

Turning to `Cc1nnc(CN(C)C(=O)CC2C(=O)NCCN2Cc2ccccc2C)o1` (stereo unspecified), the inhibition was -0.43% (inactive).

For `Cc1nc(CNS(=O)(=O)c2cc(C)c(C)cc2C)cs1`, the inhibition is 10.2% (inactive).

`Nc1ccc(SCc2cccnc2)cc1`: the inhibition is 14% (inactive).

For `CC(C)(C)OC(=O)N1CCN(C(=O)c2[nH]cnc2C(=O)Nc2ccc(Cl)cc2)CC1`, the inhibition was 8.41% (inactive).

In the case of `O=C(NCc1cccnc1)C1CCN(S(=O)(=O)c2cccs2)CC1`, the inhibition was 8.85% (inactive).

Regarding `CSc1ccc(S(=O)(=O)Nc2ccc(S(=O)(=O)Nc3ccc(C)cc3)cc2)cc1`, the inhibition is 8.03% (inactive).

With `CN(C)c1ccc(S(=O)(=O)c2ccc(Cl)cc2)cc1`, the inhibition was -2.71% (inactive).

As for `CC(=O)N(C)c1ccc(NS(=O)(=O)c2cc(Cl)ccc2Cl)cc1`, the inhibition was 11.1% (inactive).

As to `O=S(=O)(Nc1ccncc1)c1ccc(Cl)cc1`, the inhibition was 2.85% (inactive).

`Cc1ccc(S(=O)(=O)Nc2ccc(N(C)S(=O)(=O)c3ccc(C)cc3)cc2)cc1`: the inhibition is 3.88% (inactive).

Turning to `CCN(c1ccc(NS(=O)(=O)c2cc(Cl)ccc2Cl)cc1)C(C)C`, the inhibition is 10.2% (inactive).

For `CC(=O)Nc1ccc(S(=O)(=O)N[C@@H](C)C(=O)OCc2ccc(Cl)cc2)cc1`, the inhibition is 3.47% (inactive).

In the case of `Cc1ccc(NC(=O)COC(=O)C(NS(=O)(=O)c2ccc(Cl)cc2)C(C)O)cc1` (stereo unspecified), the inhibition is 4.48% (inactive).

Take `O=C(CCSc1ccc(Cl)cc1)NCc1ccccn1`: the inhibition is 14.8% (inactive).

With `CC(=O)CC(=O)Nc1ccc(Cl)cn1`, the inhibition is 4.78% (inactive).

Consider `CCOC(=O)N1CCC(N2CCN(S(=O)(=O)c3ccc([N+](=O)[O-])cc3)CC2)CC1`, for which the inhibition was 30.9% (inactive).

As for `COc1ccc2nc(NC(=O)CSc3cn[nH]n3)sc2c1`, the inhibition is 6.06% (inactive).

Take `Nc1ccccc1NC(=O)NC(=O)c1ccccc1`: the inhibition was 12.1% (inactive).

For the compound `COC(=O)Cn1cc(/C=N/NC(=O)COc2cccc3cccnc23)c2ccccc21`, the inhibition is 5.77% (inactive).

On to `Cc1cc(C(=O)Nc2sccc2C#N)c2ccccc2n1`, for which the inhibition is 12% (inactive).

Take `Cn1nnc(NC(=O)c2ccc(Br)o2)n1`: the inhibition is 11.1% (inactive).

For `COCc1ccc(CN2CCC(N3CCC(C(=O)N4CCCC4)CC3)CC2)o1`, the inhibition is 1.64% (inactive).

Regarding `CN(CC(=O)Nc1ccc(F)cc1)C(=O)c1cccc(NS(=O)(=O)c2ccccc2)c1`, the inhibition was 5.16% (inactive).

With `COCCCNC(=O)/C(C#N)=C/c1c(N2CCN(c3ccccc3)CC2)nc2c(C)cccn2c1=O`, the inhibition is 10.4% (inactive).

Turning to `COCCNC(=O)/C(C#N)=C/c1c(N2CCN(c3ccc(OC)cc3)CC2)nc2c(C)cccn2c1=O`, the inhibition was 31.4% (inactive).

Consider `OCCNCc1c(OCc2ccc(Cl)cc2)ccc2ccccc12`, for which the inhibition is 8.81% (inactive).

Consider `CCc1ccc(NC(=O)CCNC(=O)Cn2cnc3ccccc3c2=O)cc1`, for which the inhibition was 9.24% (inactive).
